In PubChem BioAssay (Tox21):
Records with an inconclusive call do not appear. A call without a number means that no potency is given here. The source made the active and inactive calls. Unless noted, calls come from the whole dose curve; as a rule, active = well fitted curve in the direction sought with a large enough effect in the repeat runs; inconclusive = weak or mixed curves; inactive = no such curve, though single readings can be large; an effect the other way counts as inactive or inconclusive.

Experiments:
[1] = qHTS assay to identify small molecule agonists of the NFkB signaling pathway (AID 1159509; active = well fitted curve in the direction sought with a large enough effect in the signal ratio in the repeat runs, not every such curve was filed as active; the % refers to the signal ratio; note: series mostly up to about 61 µM)
Outline: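 Readout: FRET fluorescence, 405 nm excitation, 460/530 nm emission; beta-lactamase expression disrupts FRET. Cells: ME-180 stably carrying NF-kB-driven bla reporter. Compound exposure 5 hr, 37 C, 5% CO2.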

[2] = qHTS assay to identify small molecule agonists of the endoplasmic reticulum stress response signaling pathway (AID 1159516; active = well fitted activation curve with a large enough effect in the signal ratio in the repeat runs, not every such curve was filed as active; the % refers to the signal ratio)
Outline: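 Beta-lactamase expression from the ER stress response element in HeLa reporter cells is quantified with the LiveBLAzer B/G FRET substrate, read at 405 nm excitation after 2 hr at room temperature, following 5 hr compound treatment at 37 C.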

[3] = qHTS assay to identify small molecule agonists of the endoplasmic reticulum stress response signaling pathway - cell viability counter screen (AID 1159517; calls by dose curve; note: series mostly up to about 61 µM; nearly all actives have a fitted effect of over 50% in size)
Outline: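 Cytotoxicity of test compounds toward ESRE-bla HeLa cells was assessed after 5 hr exposure. The luminescent CellTiter-Glo signal was measured 30 min after reagent addition.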

[4] = molecular target: Nuclear receptor ROR-gamma (Homo sapiens) (UniProt P51449); assay: qHTS assay to identify small molecule antagonists of the retinoid-related orphan receptor gamma (ROR-gamma) signaling pathway (AID 1159521; note: nearly all actives have a fitted effect of over 50% in size; note: potency is the fitted concentration of half-maximal effect)
Outline: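 Screening format: cell-based luciferase reporter in CHO cells with doxycycline-inducible RORγ. Compound pre-exposure lasts 2 h, doxycycline is 1 uM final, induction runs 16 h at 37 C, and ONE-Glo luminescence is read.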

[5] = qHTS assay to identify small molecule agonists of the AP-1 signaling pathway - cell viability counter screen (AID 1159525; calls by dose curve; note: nearly all actives have a fitted effect of over 55% in size; note: potency is the fitted concentration of half-maximal effect)
Outline: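 Each titration point was normalised to DMSO and tetra n-octyl ammonium bromide controls. The read was Cell Titer Glo luminescence after 30 min at RT, following 5 h compound exposure of ME-180 AP-1-bla cells at 37 °C.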

[6] = qHTS assay to identify small molecule agonists of the vitamin D receptor (VDR) signaling pathway - cell viability counter screen (AID 743224); note: nearly all actives have a fitted effect of over 50% in size; note: potency is the fitted concentration of half-maximal effect
Outline: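 In parallel with the bla FRET readout, cytotoxicity toward VDR-bla cells after 16 h compound exposure was assessed by CellTiter-Glo, with luminescence recorded after a 30 min room-temperature incubation.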

[7] = qHTS assay to identify small molecule antagonists of the vitamin D receptor (VDR) signaling pathway - cell viability counter screen (AID 743225); note: nearly all actives have a fitted effect of over 50% in size; note: potency is the fitted concentration of half-maximal effect
Outline: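 In this counter screen, VDR-bla HEK 293T cells receive test compound plus 3 nM final calcitriol for 16 h at 37C. Room-temperature steps of 2 h with the beta-lactamase substrate, then 30 min with CellTiter-Glo, precede the luminescence read.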

[8] = qHTS assay to identify small molecule antagonists of the retinoid-related orphan receptor gamma (ROR-gamma) signaling pathway - cell viability counter screen (AID 1159520); note: nearly all actives have a fitted effect of over 50% in size; note: potency is the fitted concentration of half-maximal effect
Outline: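 Tet-on ROR gamma CHO cells (1,000/well) were plated 4 hr, given compounds in DMSO for 2 hr at 37 C, then induced with 1 uM final doxycycline for 16 hr. Viability was read as ATP by CellTiter-Glo luminescence after 30 min.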

[9] = qHTS assay to identify small molecule agonists of the AP-1 signaling pathway (AID 1159526; calls by dose curve)
[10] = qHTS assay to identify small molecule agonists of the NFkB signaling pathway - cell viability counter screen (AID 1159515; calls by dose curve; note: series mostly up to about 61 µM; nearly all actives have a fitted effect of over 55% in size)
Outline: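 Plate 2,000 NFkB-bla ME-180 cells/well; incubate overnight. Add compounds, 5 hr at 37 C. Add FRET substrate, 1.5 hr RT. Add CellTiter-Glo, 30 min RT; read luminescence.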

In the case of `O=[N+]([O-])c1cc(C2CCCCC2)c(O)c([N+](=O)[O-])c1`, the Potency [1] is reported as “inactive”, the Potency [2] is reported as “inactive” and the Potency [3] is reported as “inactive”. The Potency [4] was 4.31 µM (active) and the Potency [5] was “inactive”.

In the case of `CCCCCCCCCI`, the Potency [6] is reported as “inactive”, the Potency [7] is reported as “inactive” and the Potency [1] is reported as “inactive”. The Potency [2] was “inactive”, the Potency [3] was “inactive” and the Potency [8] was “inactive”. The Potency [4] was “inactive” and the Potency [5] was “inactive”.

For `COC(=O)[C@H]1[C@H]2C[C@@H]3c4[nH]c5cc(OC)ccc5c4CCN3C[C@H]2C[C@@H](OC(=O)/C=C/c2ccc(O)c(OC)c2)[C@@H]1OC`, the Potency [7] was “inactive”, the Potency [1] was “inactive” and the Potency [2] was “inactive”. For the same molecule, the Potency [3] was “inactive”, the Potency [4] was 13.3 µM (active) and the Potency [5] was “inactive”. For the same molecule, the Potency [9] was “inactive”.

For `CC(=O)Nc1ccc(C)cc1C`, the Potency [6] was “inactive”, the Potency [7] was “inactive” and the Potency [1] was “inactive”. The Potency [2] was “inactive”, the Potency [3] was “inactive” and the Potency [8] was “inactive”. The Potency [4] was “inactive”, the Potency [5] was “inactive” and the Potency [9] was “inactive”.

In the case of `Brc1cc(Br)c(Oc2cc(Br)c(Br)cc2Br)cc1Br`, the Potency [6] is reported as 23.9 µM (active), the Potency [7] is reported as “inactive” and the Potency [1] is reported as “inactive”. The Potency [2] was “inactive”, the Potency [3] was “inactive” and the Potency [8] was “inactive”. The Potency [4] was “inactive” and the Potency [5] was “inactive”.

For `O=C(/C=C/c1ccc(O)c(O)c1)O[C@@H]1C[C@@](OC(=O)/C=C/c2ccc(O)c(O)c2)(C(=O)O)C[C@@H](O)[C@@H]1O`, the Potency [6] was “inactive”, the Potency [7] was “inactive” and the Potency [1] was “inactive”. The Potency [2] was “inactive”, the Potency [3] was “inactive” and the Potency [8] was “inactive”. For the same molecule, the Potency [4] was “inactive”, the Potency [5] was “inactive” and the Potency [9] was “inactive”.

With `CCn1cc(C(=O)O)c(=O)c2cc(F)c(N3CCNCC3)cc21` the Potency [6] was “inactive”, the Potency [7] was “inactive” and the Potency [1] was “inactive”. The Potency [2] was “inactive”, the Potency [3] was “inactive” and the Potency [8] was “inactive”. For the same molecule, the Potency [4] was “inactive”, the Potency [5] was “inactive” and the Potency [9] was “inactive”.

For `CC(=O)OCC[N+](C)(C)C`, the Potency [6] was “inactive”, the Potency [7] was “inactive” and the Potency [1] was “inactive”. The Potency [2] was “inactive”, the Potency [3] was “inactive” and the Potency [8] was “inactive”. The Potency [4] was “inactive” and the Potency [5] was “inactive”.

For `COc1ccccc1N1CCN(CCCCNC(=O)c2ccc(-c3ccc(C(C)=O)cc3)cc2)CC1`, the Potency [6] was “inactive”, the Potency [7] was “inactive” and the Potency [1] was “inactive”. The Potency [2] was “inactive”, the Potency [3] was “inactive” and the Potency [8] was “inactive”. For the same molecule, the Potency [5] was “inactive” and the Potency [9] was “inactive”.

For `O=C=Nc1cccc(C(F)(F)F)c1`, the Potency [1] was “inactive”, the Potency [2] was “inactive” and the Potency [8] was “inactive”. For the same molecule, the Potency [4] was “inactive”, the Potency [5] was “inactive” and the Potency [9] was “inactive”.

For `CCC=CC#N`, the Potency [6] was “inactive”, the Potency [1] was “inactive” and the Potency [2] was “inactive”. The Potency [3] was “inactive”, the Potency [8] was “inactive” and the Potency [5] was “inactive”. The Potency [9] was “inactive”.

For `NC1[C@H]2CN(c3nc4c(cc3F)c(=O)c(C(=O)O)cn4-c3ccc(F)cc3F)C[C@@H]12` (stereo not given in full), the Potency [1] was “inactive”, the Potency [2] was “inactive” and the Potency [8] was “inactive”. The Potency [4] was “inactive”, the Potency [5] was “inactive” and the Potency [9] was “inactive”.

In the case of `Clc1ccc(Nc2nnc(Cc3ccncc3)c3ccccc23)cc1`, the Potency [1] is reported as “inactive”, the Potency [2] is reported as “inactive” and the Potency [3] is reported as “inactive”. The Potency [5] was “inactive” and the Potency [9] was “inactive”.

With `CC(=O)N/N=C/c1ccc([N+](=O)[O-])o1` the Potency [6] was “inactive”, the Potency [7] was “inactive” and the Potency [1] was “inactive”. The Potency [2] was “inactive”, the Potency [3] was “inactive” and the Potency [4] was “inactive”. The Potency [9] was “inactive”.

In the case of `CN(C)CCC=C1c2ccccc2C=Cc2ccccc21`, the Potency [6] is reported as “inactive”, the Potency [1] is reported as “inactive” and the Potency [2] is reported as “inactive”. The Potency [3] was “inactive”, the Potency [8] was “inactive” and the Potency [4] was “inactive”. The Potency [5] was “inactive”.

In the case of `CN1CCCN=C1COC(=O)C(O)(c1ccccc1)C1CCCCC1` (stereo not given), the Potency [6] is reported as “inactive”, the Potency [7] is reported as “inactive” and the Potency [2] is reported as “inactive”. The Potency [8] was “inactive”, the Potency [4] was “inactive” and the Potency [5] was “inactive”. For the same molecule, the Potency [9] was “inactive”.

With `Cc1ccco1` the Potency [6] was “inactive”, the Potency [7] was “inactive” and the Potency [2] was “inactive”. The Potency [8] was “inactive”, the Potency [4] was “inactive” and the Potency [5] was “inactive”. The Potency [9] was “inactive”.

With `CN1C[C@H](C(=O)N[C@]2(C)O[C@@]3(O)[C@@H]4CCCN4C(=O)[C@H](Cc4ccccc4)N3C2=O)C[C@@H]2c3cccc4[nH]cc(c34)C[C@H]21` the Potency [6] was 29.8 µM (active), the Potency [2] was “inactive” and the Potency [3] was “inactive”. For the same molecule, the Potency [4] was “inactive”, the Potency [5] was “inactive” and the Potency [9] was “inactive”.

With `O=C=Nc1ccc(Cl)c(Cl)c1` the Potency [3] was “inactive”, the Potency [8] was “inactive” and the Potency [4] was “inactive”. The Potency [5] was “inactive” and the Potency [9] was “inactive”.

In the case of `CC(CC1c2ccccc2CCc2ccccc21)CN(C)C` (stereo not given), the Potency [6] is reported as “inactive”, the Potency [2] is reported as “inactive” and the Potency [3] is reported as “inactive”. The Potency [8] was “inactive” and the Potency [5] was “inactive”.

With `CCCCCCCCCCCCCCN(CCO)CCO` the Potency [6] was 24.5 µM (active), the Potency [7] was 43.6 µM (active) and the Potency [10] was “inactive”. For the same molecule, the Potency [3] was “inactive”, the Potency [8] was 61.1 µM (active) and the Potency [4] was 30.6 µM (active). For the same molecule, the Potency [5] was 54.9 µM (active).

In the case of `C[C@]1(Cn2ccnn2)[C@H](C(=O)O)N2C(=O)C[C@H]2S1(=O)=O`, the Potency [6] is reported as “inactive”, the Potency [7] is reported as “inactive” and the Potency [10] is reported as “inactive”. The Potency [3] was “inactive”, the Potency [8] was “inactive” and the Potency [5] was “inactive”.

In the case of `CC1=Nc2ccc3ccccc3c2C1(C)C`, the Potency [6] is reported as “inactive”, the Potency [7] is reported as “inactive” and the Potency [10] is reported as “inactive”. For the same molecule, the Potency [3] was “inactive”, the Potency [8] was “inactive” and the Potency [5] was “inactive”.

In the case of `Brc1cc2ccccc2c2ccccc12`, the Potency [6] is reported as “inactive”, the Potency [7] is reported as “inactive” and the Potency [10] is reported as “inactive”. The Potency [4] was 21.8 µM (active) and the Potency [5] was “inactive”.

For `C=CC(C)(CCC=C(C)C)OC(=O)CC(C)C` (stereo not given), the Potency [6] was “inactive”, the Potency [7] was “inactive” and the Potency [3] was “inactive”. The Potency [8] was “inactive”, the Potency [4] was “inactive” and the Potency [5] was “inactive”. For the same molecule, the Potency [9] was “inactive”.

With `CC(C)=CC(=O)C=C(C)C` the Potency [6] was “inactive”, the Potency [7] was “inactive” and the Potency [10] was “inactive”. The Potency [8] was “inactive”, the Potency [5] was “inactive” and the Potency [9] was “inactive”.

With `C/C=C\C/C=C/CCCCCCCCOC(C)=O` the Potency [10] was “inactive”, the Potency [3] was “inactive” and the Potency [4] was “inactive”. The Potency [5] was “inactive”.
